The record followed here is PubChem BioAssay (NCI).

What all share (test): NCI-60 one-dose screen, 48 h (100 = growth as untreated, 0 = no growth, -100 = all killed)
Common to all, as to conditions: 10 µM unless noted

Experiment [1] deals with DU-145 prostate.
For experiment [2], the system named is K-562 leukemia.
For experiment [3], the system named is MALME-3M melanoma.
Experiment [4] relates to MDA-MB-231 breast.
Experiment [5] relates to RXF 393 renal.
The test system of experiment [6] is SF-268 CNS.
For experiment [7], the system named is SF-295 CNS.
Experiment [8] deals with SF-539 CNS.
Experiment [9] has as its system M14 melanoma.
Experiment [10] concerns UACC-257 melanoma.

Structures are written as SMILES. This is part of a sample that, as a whole, favours compounds with a hit. Of some 83,000 tested, about 20% had one in any assay.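 Growth was measured after 48 h exposure to one concentration of compound in 96-well plates. Values under 10 count as active.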 The source made the active and inactive calls.

On to `Clc1ccc(Cn2cc(-c3nc4ccc(Br)nc4n3Cc3ccc(Cl)cc3)c3cccnc32)cc1`, for which the growth is 105% (inactive) in experiment [1]; 78.9% (inactive) in experiment [2]; 92.4% (inactive) in [3]; 53.1% (inactive) in experiment [4]; 83% (inactive) in experiment [5]; 89.2% (inactive) in [6]. The growth in experiment [7] is 83.9% (inactive); in experiment [8], 86% (inactive); in experiment [9], 89.8% (inactive).
Consider `CSc1ccc(N(C)c2nc(C)nc3c2CCC3)cc1`, for which the growth was 9.33% (active) in experiment [1]; 5.51% (active) in experiment [2]; 92.8% (inactive) in experiment [3]; 10% (inactive) in [4]; 44.7% (inactive) in experiment [5]; 26.9% (inactive) in experiment [6]. Moreover, the values for the growth in [7], in [8] and in experiment [9] were 14.3% (inactive), -16.1% (active) and 5.22% (active), respectively.
Regarding `C/C(=N\Nc1cc(C)c2ccccc2n1)c1ccccn1`, the growth is 18.3% (inactive) in [1]; -41.4% (active) in experiment [2]; -77.9% (active) in [3]; -28.7% (active) in [4]; -77.4% (active) in experiment [5]; -6.64% (active) in [6]. Besides, the growth in [8] is -53.8% (active); in experiment [10] it was -62.1% (active); in [9], -81.4% (active).
As to `COc1cccc(-c2nn(-c3ccccc3)cc2-c2ccnc(NCCNS(=O)(=O)c3ccc(Cl)cc3)c2)c1`, the growth in experiment [1] is 52.7% (inactive); in [2] it was 11.7% (inactive); in [3], 50.3% (inactive); in experiment [4] it was 19.3% (inactive); in experiment [5], 29.8% (inactive); in experiment [6], 45.7% (inactive). Also, the growth is 21.7% (inactive) in experiment [7], 54.1% (inactive) in experiment [8] and 28.6% (inactive) in experiment [9].
Regarding `Nc1c(C(=O)Nc2c(Cl)cccc2Cl)sc2nc3c(cc12)C(=O)CCC3`, the growth in [1] was 41.1% (inactive); in experiment [2], 16.6% (inactive); in [3], 35.2% (inactive); in experiment [4], 51.1% (inactive); in experiment [5], 23.7% (inactive); in experiment [6], 57.8% (inactive). The values for the growth in experiment [7], in experiment [8] and in experiment [9] were 18.8% (inactive), 5.18% (active) and 12.1% (inactive), respectively.
Consider `COc1ccc(/C=C/C(=O)NCC(C)O)cc1` (stereo unspecified), for which the growth in experiment [1] is 103% (inactive); in experiment [2], 122% (inactive); in [3], 101% (inactive); in experiment [4], 100% (inactive); in experiment [5], 90.7% (inactive); in experiment [6], 94% (inactive). The growth is 99.7% (inactive) in [7], 92.8% (inactive) in experiment [8] and 101% (inactive) in experiment [9].
As to `Nc1c(C(=O)Nc2cccc(Cl)c2)sc2ncc(Cl)cc12`, the growth is 56.7% (inactive) in experiment [1]; 80.6% (inactive) in [2]; 69.8% (inactive) in experiment [3]; 83.7% (inactive) in [4]; 83.5% (inactive) in experiment [5]; 63.5% (inactive) in experiment [6]. Also, the values for the growth in [8], in experiment [10] and in [9] were 60.8% (inactive), 100% (inactive) and 88.2% (inactive), respectively.
Turning to `NC1(N)C=CC2=C(C=C1)C1(N)C3=C(C=CC(N)(N)C=C3)N2C2(N)C3=C(C=CC(N)(N)C=C3)N1C1=C2C=CC(N)(N)C=C1`, the growth in [1] is 97% (inactive); in experiment [2] it was 81.7% (inactive); in experiment [3] it was 103% (inactive); in [4], 67.3% (inactive); in [5], 104% (inactive); in [6] it was 86.8% (inactive). The results for the growth in experiment [8], in [10] and in experiment [9] were 73.4% (inactive), 89.7% (inactive) and 94.5% (inactive), respectively.
As to `O=C1CCN2C(=O)Nc3ccccc3C2C1` (stereo unspecified), the growth is 112% (inactive) in [1]; 101% (inactive) in experiment [2]; 87.4% (inactive) in [3]; 93.5% (inactive) in experiment [4]; 112% (inactive) in [5]; 110% (inactive) in experiment [6]. For the same compound, the growth in [7] was 97.5% (inactive); in experiment [8], 95.5% (inactive); in experiment [9], 86.3% (inactive).
For the compound `O=c1c(CNc2ccc(S(=O)(=O)Nc3nccs3)cc2)coc2ccccc12`, the growth in experiment [1] was 110% (inactive); in [2] it was 92.2% (inactive); in [3] it was 99.7% (inactive); in [4] it was 98.8% (inactive); in experiment [5], 103% (inactive); in experiment [6] it was 113% (inactive). Moreover, the growth in [8] was 107% (inactive); in experiment [10] it was 106% (inactive); in experiment [9] it was 104% (inactive).
Turning to `COc1ccc2nc(-c3cc(-c4cc(OC)c(OC)c(OC)c4)n[nH]3)[nH]c2c1`, the growth was 11.8% (inactive) in [1]; -10.7% (active) in [2]; -40.4% (active) in [3]; 36.2% (inactive) in experiment [4]; 45.8% (inactive) in experiment [5]; 10.7% (inactive) in [6]. For the same compound, the growth in [8] was 34.4% (inactive); in experiment [10] it was -13.4% (active); in [9], 9.11% (active).
Consider `OCC12CCCC(CO)(COC1)C2O` (stereo unspecified), for which the growth in experiment [1] is 127% (inactive); in experiment [2], 120% (inactive); in experiment [3], 114% (inactive); in experiment [4] it was 94.3% (inactive); in experiment [5], 121% (inactive); in [6] it was 113% (inactive). Moreover, the growth in experiment [8] is 105% (inactive); in [10], 100% (inactive); in [9] it was 97.6% (inactive).
Consider `COc1cc(-c2cc(-c3nc4ccc(F)cc4[nH]3)[nH]n2)cc(OC)c1OC`, for which the growth was 35.5% (inactive) in experiment [1]; 0.735% (active) in experiment [2]; 7.29% (active) in [3]; 49.4% (inactive) in [4]; 36.5% (inactive) in [5]; 36.4% (inactive) in [6]. In addition, the growth in experiment [8] is 52.6% (inactive); in [10], 29.6% (inactive); in experiment [9] it was 21.5% (inactive).
For `OCCNc1nc(Nc2ccc(Cl)c(Cl)c2)nc2ccccc12`, the growth in experiment [1] was 70.9% (inactive); in experiment [2] it was 2.65% (active); in experiment [3] it was 31.1% (inactive); in experiment [4] it was 5.57% (active); in experiment [5], 16.8% (inactive); in experiment [6], 48.6% (inactive). The values for the growth in [8], in experiment [10] and in experiment [9] were 75.1% (inactive), 57.9% (inactive) and 29.9% (inactive), respectively.
